Pf growth 48h = P. falciparum growth inhibition at 48 hours (one generation) | P. falciparum luciferase growth in erythrocytes, 48 h | Potency, µM (doses to about 28.7 µM), without a hit: top-dose activity change, negative = inhibition, hits mostly inhibitors | 310,000 tested, 5.9% active; note: potency is the fitted concentration of half-maximal effect
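Parasite viability was followed by luminescence of a genomically integrated firefly luciferase. Cultures held 0.1% parasitemia at 2% hematocrit (final), incubated under 5% CO2 at 37 C.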
Pf growth 96h = inhibits malaria parasite growth, 96 h; P. falciparum luciferase reporter growth, 96 h; Potency, µM (titrated, usually from 28.7 µM), without a hit: at the top dose activity change, negative = inhibition, hits mostly inhibitors; 320,000 tested, 6.9% active; note: potency is the fitted concentration of half-maximal effect
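Cell-based qHTS: luciferase-tagged P. falciparum in erythrocytes (2% hematocrit, 0.05% parasitemia final) incubated with compounds for 96 hours, 37 C, 5% CO2; luciferase detection reagent then added and luminescence measured.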
Sm TGR inh = S. mansoni TGR enzyme inhibition | Q962Y6 | purified TGR, DTNB reduction, TNB absorbance 405 nm | Potency, µM (top dose mostly 114 µM), for the others: at the highest dose activity change, negative = inhibition, hits mostly inhibitors | 360,000 tested, 3% active | AID 485364; note: potency is the fitted concentration of half-maximal effect; nearly all actives have a fitted effect of over 60% in size
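Kinetic colorimetric format: TGR-catalysed, NADPH-driven DTNB reduction monitored via TNB absorbance. Enzyme dispensed at 20 nM; compound exposure 15 min at room temperature before reaction start.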
Giardia FBPA inh = Giardia lamblia aldolase inhibition; A8B2U2; purified Giardia FBPA; Potency, µM (series often up to 59.6 µM), without a hit: top-dose activity, negative = inhibition, usual class: inhibitors; 290,000 tested, 0.71% active; note: potency is the fitted concentration of half-maximal effect; nearly all actives have a fitted effect of over 55% in size
Target sequence (A8B2U2 whole entry, looked up): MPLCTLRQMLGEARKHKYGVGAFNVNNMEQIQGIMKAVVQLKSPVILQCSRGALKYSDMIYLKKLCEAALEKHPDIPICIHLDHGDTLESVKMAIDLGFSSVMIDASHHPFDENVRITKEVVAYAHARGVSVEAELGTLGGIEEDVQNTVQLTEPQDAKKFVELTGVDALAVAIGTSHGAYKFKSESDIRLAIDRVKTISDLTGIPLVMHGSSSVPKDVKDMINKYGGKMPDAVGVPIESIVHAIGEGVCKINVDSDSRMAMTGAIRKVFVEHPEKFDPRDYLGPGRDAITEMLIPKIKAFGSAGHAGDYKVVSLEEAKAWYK
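Giardia FBPA (40 nM reagent) was preincubated 10 min at RT with compound (up to 57.5 uM final), then substrate plus GAPDH/TPI/NAD/arsenate coupling system with diaphorase/resazurin was added; resorufin fluorescence (525/598 nm) was read after 20 min.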
HCMV inh = blocks human cytomegalovirus replication. HFF cells, HCMV-luciferase reporter, 72 h; active compounds read low. activity change, negative = inhibition, % at 57.5 µM. 410,000 tested, 4.5% active. AID 1259415; in the data active = activity change below about -60%; inconclusive = no clear call, values can overlap the other calls; inactive = above about -39%
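Cell-based, HFFs, 1000 cells/well, 16 h 37C; cpds in DMSO + HCMV-luc, MOI 1 PFU/cell; 72 h 37C; OneGlo luminescence after 5 min RT; norm. to buffer vs Salinomycin 10uM.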
* hit, by the source's call. In the library only some 14% were active in any assay of this set; here they are far more common. Unless noted, calls come from the whole dose curve; as a rule, active = well fitted curve in the direction sought with a large enough effect; inconclusive = small, poorly fitted or top-dose-only effect, or another doubt; inactive = no such curve, though single readings can be large; an effect the other way counts as inactive or inconclusive. % is set by controls: 0 for no effect and ±100 for the full control effect.

Screening Oc1ccc(N2CCN(C(c3ccccn3)c3nnnn3C3CCCC3)CC2)cc1 (centres undefined) returned Pf growth 48h 10.4µM*, Pf growth 96h 7.8%, Sm TGR inh inconclusive, Giardia FBPA inh inconclusive and HCMV inh -30.1.
Screening CCOC(=O)CCC(=O)Nc1ccc(S(=O)(=O)N2CCCCC2)cc1 returned Pf growth 48h -2.8%, Pf growth 96h 5.22µM*, Sm TGR inh 0.0%, Giardia FBPA inh 0.6% and HCMV inh -31.5.
For Cc1ccc(NC(=O)C2(C)CCN2C(=O)Cc2ccccc2Cl)cc1C (centres undefined) the results were HCMV inh 23.0.
CCCOC(=O)C1=C(C)NC(=O)NC1c1cc2c(cc1Br)OCO2 (centres undefined) was read as Pf growth 48h inconclusive, Pf growth 96h 9.7%, Sm TGR inh 31.5%, Giardia FBPA inh -1.8% and HCMV inh -10.8.
For O=C(NC1CCCCC1)c1ccc(CS(=O)Cc2ccc(Cl)cc2)o1 (centres undefined) the results were Pf growth 48h -7.9%, Pf growth 96h 7.8%, Sm TGR inh 44.7µM* and HCMV inh -11.4.
Screening CCN(CC)c1ccc(C(=O)OCc2cc(=O)oc3cc(O)ccc23)cc1 returned Pf growth 48h inconclusive, Pf growth 96h 4.65µM*, Sm TGR inh 4.5%, Giardia FBPA inh 7.0% and HCMV inh -103.5*.
Screening COc1ccc(C(=O)NCCSc2c(C)[nH]c3ccccc23)cc1 returned Sm TGR inh 3.5% and HCMV inh -96.4*.
Screening CCOc1cccc(-c2c(C(=O)N/N=C(\C)c3ccncc3)nnn2-c2nonc2N)c1 returned Pf growth 48h -5.8%, Pf growth 96h inconclusive, Sm TGR inh 0.7% and HCMV inh -30.1.
Screening CC(=O)Nc1sc2c(c1C#N)CCC(C)C2 (centres undefined) returned Pf growth 48h 3.2%, Pf growth 96h 8.1%, Giardia FBPA inh 6.4% and HCMV inh 22.2.
`CCCN(CC(=O)Nc1ccccc1OC)C(=O)c1ccc(COc2ccccc2)o1` gave Pf growth 48h 14.7µM*, Pf growth 96h inconclusive, Sm TGR inh -20.9% and HCMV inh -27.3.
CN1CCN(c2ccccc2NC(=O)c2ccc(-c3ccc(Cl)cc3Cl)o2)CC1 was read as Pf growth 96h 4.15µM*, Sm TGR inh 9.5%, Giardia FBPA inh -0.1% and HCMV inh -38.5.
Screening COc1cc2ncnc(NCCc3ccccc3)c2cc1OC returned Pf growth 48h 10.4µM*, Pf growth 96h inconclusive, Giardia FBPA inh -3.1% and HCMV inh inconclusive.
`CCCOc1ccc(CNC(=O)C2CCN(C(=O)N3CCOc4ccccc43)CC2)cc1` gave Pf growth 48h inconclusive, Pf growth 96h inconclusive, Sm TGR inh -12.1%, Giardia FBPA inh 8.0% and HCMV inh -15.9.
`CC(=O)c1ccccc1NC(C(=O)Nc1c(C)cccc1C)C1CC1` (centres undefined) gave HCMV inh 3.9.
O=C(c1cc(-c2ccncc2)nc2ccccc12)N1CCN(c2ccccn2)CC1 was read as Pf growth 48h -25.7%, Pf growth 96h 0.8%, Sm TGR inh -2.4%, Giardia FBPA inh 9.8% and HCMV inh 13.5.
`CCCC1=Nc2cc(C(=O)NCCOC)ccc2Sc2ccccc21` gave Sm TGR inh 0.7% and HCMV inh -96.7*.
Screening CCN(CC)c1ccc(C(=O)N2CCc3c([nH]c4ccccc34)C2c2ccc(F)cc2)cc1 (centres undefined) returned Sm TGR inh 14.4% and HCMV inh inconclusive.
For COc1ccc(NC(=O)c2ccc(-c3ccccc3)cc2)cc1NS(=O)(=O)c1ccc(F)cc1 the results were Pf growth 48h inconclusive, Pf growth 96h inconclusive, Sm TGR inh 6.4%, Giardia FBPA inh -8.2% and HCMV inh -94.9*.
COCCCn1c(SCC(=O)N2CCOCC2)nc2ccccc2c1=O was read as Pf growth 48h 11.5%, Pf growth 96h inconclusive, Sm TGR inh -9.0%, Giardia FBPA inh -7.1% and HCMV inh -10.6.
Screening CC1(C)CC(=O)c2cc(C(=O)N3CCCC(C)(C)C3)c(=O)n(-c3ccccc3)c2C1 returned Pf growth 48h inconclusive, Pf growth 96h inconclusive, Sm TGR inh -1.0%, Giardia FBPA inh -0.5% and HCMV inh -77.3*.
Screening COc1ccccc1-c1ccc(=O)n(CC(=O)NC2CCc3ccccc32)n1 (centres undefined) returned Pf growth 48h -63.7%, Pf growth 96h inconclusive, Sm TGR inh 11.5%, Giardia FBPA inh 0.5% and HCMV inh -87.4*.
`CCN(c1ccccc1)S(=O)(=O)c1ccc(OC)c(NC(=O)Cc2ccccc2OC)c1` gave Pf growth 48h 11.7µM*, Pf growth 96h 13.1µM*, Sm TGR inh -4.3% and HCMV inh -16.9.
Screening COc1cc2c(cc1OC)C(C)N(C(=O)c1nccnc1C(=O)O)CC2 (centres undefined) returned Pf growth 48h 9.7%, Pf growth 96h 10.2%, Sm TGR inh -0.2%, Giardia FBPA inh inconclusive and HCMV inh -2.4.
Screening COc1ccc(CCNC(=O)Nc2nc(CN)cs2)cc1OC returned HCMV inh -15.3.
For CN(Cc1c(O)ccc2c1oc(=O)c1ccccc12)C1CCCCC1 the results were Pf growth 48h 5.22µM*, Pf growth 96h inconclusive, Sm TGR inh 0.5%, Giardia FBPA inh inconclusive and HCMV inh 24.8.
`CCOC(=O)CSc1nc2cc3c(cc2cc1C)OCO3` gave Pf growth 48h 10.6%, Pf growth 96h inconclusive, Sm TGR inh -12.9%, Giardia FBPA inh 3.2% and HCMV inh -23.3.
CCN(C(=O)c1cc2c(s1)-c1c(C)cccc1OC2)c1ccccc1F was read as Sm TGR inh -0.2% and HCMV inh 0.3.
For Cc1occc1C(=O)N1CCCC(CO)(Cc2ccc(F)cc2F)C1 (centres undefined) the results were Pf growth 48h 11.9%, Pf growth 96h 22.6%, Sm TGR inh -20.6% and HCMV inh -6.9.
Screening Cc1ccc(OCc2cc(=O)n3cc(C)sc3n2)c(C)c1 returned Sm TGR inh 6.1% and HCMV inh -100.6*.
`Clc1ccc(CSC(Cn2ccnc2)c2ccc(Cl)cc2Cl)cc1` (centres undefined) gave Pf growth 48h 2.08µM*, Pf growth 96h 2.94µM*, Sm TGR inh 2.5%, Giardia FBPA inh 0.9% and HCMV inh inconclusive.
`O=C(Cn1ncc(Cl)c(Cl)c1=O)N1CCN(S(=O)(=O)c2ccc3ccccc3c2)CC1` gave Pf growth 48h -13.8%, Pf growth 96h inconclusive, Sm TGR inh 22.4µM*, Giardia FBPA inh 6.3% and HCMV inh -85.6*.
